From PubChem BioAssay (Tox21)
Results filed as inconclusive are left out. Entries that show only a call come without a potency. Values without a mark were called inactive. Activity calls are given as the source filed them. Unless noted, calls follow the shape of the dose curve; as a rule, active = well fitted curve in the direction sought with a large enough effect in the repeat runs; inconclusive = weak or mixed curves; inactive = no such curve, though single readings can be large; an effect the other way counts as inactive or inconclusive.

How the values were obtained:
[1] = qHTS assay to identify small molecule antagonists of the estrogen related receptor (ERR) signaling pathway from Tox21 library - cell viability counter screen (AID 1224834); also: nearly all actives have a fitted effect of over 30% in size
Method in brief: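 ERR cells, 2,000/well; 6 h settle at 37 C/5% CO2; pin-tool compound transfer in DMSO; 17.5 h at 37 C; CellTiter-Fluor, 30 min; fluorescence intensity.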

[2] = target: Luciferin 4-monooxygenase (Photinus pyralis) (UniProt P08659); assay: qHTS assay to identify small molecule inhibitors of firefly luciferase (AID 1224835); also: nearly all actives have a fitted effect of over 25% in size; also: potency is read from the fitted curve at half-maximal effect
Luciferin 4-monooxygenase (Photinus pyralis), sequence (P08659 whole entry, looked up): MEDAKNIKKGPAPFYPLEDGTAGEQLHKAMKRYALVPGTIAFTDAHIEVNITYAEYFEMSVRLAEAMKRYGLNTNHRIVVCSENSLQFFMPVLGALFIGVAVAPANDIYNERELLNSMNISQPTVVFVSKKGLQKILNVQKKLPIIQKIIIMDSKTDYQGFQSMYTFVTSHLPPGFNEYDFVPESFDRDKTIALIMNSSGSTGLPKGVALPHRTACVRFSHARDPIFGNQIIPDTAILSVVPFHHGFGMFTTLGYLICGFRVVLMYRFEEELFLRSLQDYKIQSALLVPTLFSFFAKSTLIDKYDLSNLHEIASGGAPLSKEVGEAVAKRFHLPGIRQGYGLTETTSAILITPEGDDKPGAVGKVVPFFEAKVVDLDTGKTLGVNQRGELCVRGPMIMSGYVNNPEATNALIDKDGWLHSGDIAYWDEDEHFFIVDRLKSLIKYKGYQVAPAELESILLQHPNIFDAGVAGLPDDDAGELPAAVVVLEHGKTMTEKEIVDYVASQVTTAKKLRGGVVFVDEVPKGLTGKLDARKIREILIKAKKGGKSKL
Method in brief: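 Quantitative HTS format; KM concentrations of both substrates. Purified P. pyralis FLuc activity quantified from luminescence images.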

[3] = qHTS assay to identify small molecule agonists of the constitutive androstane receptor (CAR) signaling pathway - cell viability counter screen (AID 1224836); also: series mostly up to about 92 µM; nearly all actives have a fitted effect of over 45% in size
Method in brief: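 Fluorescence from CellTiter-Fluor indicates live cells after 23 h exposure. The human hepatoma line expresses hCAR and a CYP2B6-2.2kb reporter. Incubation medium contains 0.75 uM PK11195 (final).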

[4] = qHTS assay to identify small molecule antagonists of the constitutive androstane receptor (CAR) signaling pathway - cell viability counter screen (AID 1224837); also: series mostly up to about 92 µM; nearly all actives have a fitted effect of over 45% in size
Method in brief: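 Viability was measured with CellTiter-Fluor in a HepG2 line carrying stably transfected hCAR and a CYP2B6-2.2kb construct. Cells were exposed for 23 hr at 37 C to 15 compound concentrations with 50 nM CITCO as agonist.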

[5] = target: Nuclear receptor subfamily 1 group I member 3 (Homo sapiens) (UniProt Q14994); assay: qHTS assay to identify small molecule agonists of the constitutive androstane receptor (CAR) signaling pathway (AID 1224839); also: nearly all actives have a fitted effect of over 15% in size; also: potency is read from the fitted curve at half-maximal effect
Nuclear receptor subfamily 1 group I member 3 (Homo sapiens), sequence (Q14994 whole entry, looked up): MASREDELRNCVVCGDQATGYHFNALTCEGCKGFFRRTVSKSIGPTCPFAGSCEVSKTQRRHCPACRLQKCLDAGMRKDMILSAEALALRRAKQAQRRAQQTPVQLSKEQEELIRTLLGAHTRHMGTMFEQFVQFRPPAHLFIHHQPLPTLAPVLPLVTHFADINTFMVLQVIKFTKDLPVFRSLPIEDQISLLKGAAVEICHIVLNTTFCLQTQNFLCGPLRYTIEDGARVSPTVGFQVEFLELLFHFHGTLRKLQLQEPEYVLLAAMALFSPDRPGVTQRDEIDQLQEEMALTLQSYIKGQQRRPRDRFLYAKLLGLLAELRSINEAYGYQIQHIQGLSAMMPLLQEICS
Method in brief: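 Stable hCAR/CYP2B6-2.2kb HepG2 line in DMEM with 10% FBS; compounds (15 concentrations) and 0.75 uM PK11195 final, 24 h at 37 C/5% CO2, then ONE-Glo luminescence after 30 min.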

[6] = qHTS assay to identify small molecule antagonists of the estrogen related receptor signaling pathway with the pleiotropic PPARgamma coactivator (PGC) from Tox21 10K library - cell viability counter screen (AID 1224840; active = well fitted cell-killing curve with a large enough effect in the repeat runs, not every such curve was filed as active; also: nearly all actives have a fitted effect of over 40% in size)
Method in brief: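 Multiplexed viability counter screen in the PGC/ERR cell line: cells treated with DMSO-dissolved compounds for 17.5 hours at 37 C, then viability measured as CellTiter-Fluor fluorescence.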

[7] = qHTS assay to identify small molecule antagonists of the estrogen related receptor signaling pathway with the pleiotropic PPARgamma coactivator (PGC) from Tox21 10K library (AID 1224841; call rule not given here; also: series mostly up to about 92 µM; actives are mostly falling curves and most rising ones were filed inactive; nearly all actives have a fitted effect of over 50% in size)
Method in brief: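 Steps: plate 2,000 PGC/ERR cells per well; incubate 6 h at 37 C with 5% CO2; transfer compounds from DMSO stocks by pin tool; incubate 18 h at 37 C; add One-Glo; measure luminescence 30 min later.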

[8] = qHTS assay to identify small molecule agonists of the estrogen related receptor signaling pathway with the pleiotropic PPARgamma coactivator (PGC) from Tox21 10K library (AID 1224842); also: nearly all actives have a fitted effect of over 15% in size; also: potency is read from the fitted curve at half-maximal effect
Method in brief: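 PGC/ERR reporter cells (NTP line) were seeded 2,000 per well, rested 6 h at 37 C/5% CO2, then pin-dosed with compounds in DMSO for 18 h at 37 C; luciferase read by One-Glo luminescence after 30 min at room temperature.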

[9] = target: Thyrotropin receptor (Homo sapiens) (UniProt P16473); assay: qHTS assay to identify small molecule agonists of the thyroid stimulating hormone receptor (TSHR) signaling pathway (AID 1224843; calls by dose curve; also: nearly all actives have a fitted effect of over 45% in size)
Thyrotropin receptor (Homo sapiens), sequence (P16473 whole entry, looked up): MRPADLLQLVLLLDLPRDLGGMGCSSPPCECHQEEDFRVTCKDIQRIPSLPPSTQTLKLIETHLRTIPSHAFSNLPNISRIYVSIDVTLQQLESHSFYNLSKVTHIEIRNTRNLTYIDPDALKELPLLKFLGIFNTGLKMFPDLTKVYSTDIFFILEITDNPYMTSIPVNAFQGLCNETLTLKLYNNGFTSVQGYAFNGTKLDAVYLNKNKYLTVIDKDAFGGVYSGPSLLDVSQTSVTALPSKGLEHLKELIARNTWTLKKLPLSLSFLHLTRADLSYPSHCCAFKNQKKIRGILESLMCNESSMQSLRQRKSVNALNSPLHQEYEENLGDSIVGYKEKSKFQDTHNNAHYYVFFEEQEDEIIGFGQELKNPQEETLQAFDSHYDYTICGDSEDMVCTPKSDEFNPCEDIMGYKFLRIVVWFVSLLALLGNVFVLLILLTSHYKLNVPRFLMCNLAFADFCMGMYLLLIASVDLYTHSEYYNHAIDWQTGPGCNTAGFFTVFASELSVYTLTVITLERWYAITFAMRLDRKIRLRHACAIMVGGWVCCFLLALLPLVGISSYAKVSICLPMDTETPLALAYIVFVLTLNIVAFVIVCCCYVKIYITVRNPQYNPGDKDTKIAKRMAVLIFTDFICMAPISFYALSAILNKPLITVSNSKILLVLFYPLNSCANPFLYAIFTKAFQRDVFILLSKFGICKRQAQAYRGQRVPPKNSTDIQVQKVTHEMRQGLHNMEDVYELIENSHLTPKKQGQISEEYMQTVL
Method in brief: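 Using 15 concentrations per compound in triplicate, cAMP production was monitored in TSHR-HEK293 cells after 30 min compound incubation at RT; HTRF reagents followed, with fluorescence intensity recorded after 1 h.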

[10] = target: Nuclear receptor subfamily 1 group I member 3 (Homo sapiens) (UniProt Q14994); assay: qHTS assay to identify small molecule antagonists of the constitutive androstane receptor (CAR) signaling pathway (AID 1224838);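 also: HepG2 cells stably expressing hCAR with CYP2B6 luciferase reporter stimulated by CITCO; nearly all actives have a fitted effect of over 40% in size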
Method in brief: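 Antagonist mode used CITCO at a final 50 nM to activate CAR in human hepatoma HepG2 cells carrying stable hCAR and a 2.2 kb CYP2B6 promoter-luciferase construct. Compounds were tested at 15 concentrations over 24 h, with luminescence as the end point.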

Row | Structure (SMILES) | Potency [1] | Potency [2] | Potency [3] | Potency [4] | Potency [5] | Potency [6] | Potency [7] | Potency [8] | Potency [9] | Potency [10]
1 | CCCCCCCCCCCCCCCCOP(=O)([O-])OCC[N+](C)(C)C | inactive | inactive | inactive | inactive | inactive | inactive | inactive | inactive | inactive | 
2 | CN1[C@@H]2CC[C@H]1CC(OC(=O)c1c[nH]c3ccccc13)C2 (stereo partly specified) | inactive | inactive | inactive | inactive |  | inactive |  |  |  | inactive
3 | CC(C)(C)C1CCCCC1=O (stereo unspecified) | inactive | inactive | inactive | inactive |  | inactive |  |  |  | inactive
4 | Cc1ccsc1C(=CCCN1CCC[C@@H](C(=O)O)C1)c1sccc1C | inactive | inactive | inactive | inactive | inactive | inactive |  |  | inactive | inactive
5 | CC(=O)O[C@H]1CC[C@@]2(C)C(=CC[C@@H]3[C@@H]2CC[C@]2(C)C(C(C)=O)=CC[C@@H]32)C1 | inactive | inactive | inactive | inactive | inactive | inactive |  |  | inactive | inactive
6 | Cc1ncc(CO)c(CN)c1O | inactive | inactive | inactive | inactive |  | inactive | inactive | inactive | inactive | inactive
7 | C=CCc1cc(OC)c(O)c(C(=O)NCCO)c1 | inactive | inactive | inactive | inactive |  | inactive |  |  |  | inactive
8 | COC(=O)N[C@H](C(=O)N[C@@H](Cc1ccccc1)[C@@H](O)CN(Cc1ccc(-c2ccccn2)cc1)NC(=O)[C@@H](NC(=O)OC)C(C)(C)C)C(C)(C)C | inactive | inactive | inactive | inactive | inactive | inactive |  |  |  | 
9 | OCc1ccccc1O | inactive | inactive | inactive | inactive | inactive | inactive |  |  | inactive | inactive
10 | c1ccc(CN(CC2=NCCN2)c2ccccc2)cc1 | inactive | inactive | inactive | inactive |  | inactive | inactive | inactive | inactive | inactive
11 | C1CSCCS1 | inactive | inactive | inactive | inactive | inactive | inactive | inactive | inactive | inactive | 
12 | CC(C)CCCCCCc1ccc(OCCOCCO)cc1 | inactive | inactive | inactive | inactive |  | inactive | inactive | inactive | inactive | inactive
13 | CN1C(=O)CC(c2ccccc2)C1=O (stereo unspecified) | inactive | inactive | inactive | inactive | inactive | inactive |  |  | inactive | 
14 | CN1CCN(C2=Nc3cc(F)ccc3Cc3ccccc32)CC1 | inactive | inactive | inactive | inactive | inactive | inactive | inactive | inactive |  | 
15 | Oc1ccccc1C=NCc1ccccc1 | inactive | 34.7 µM (active) | inactive | inactive |  | inactive |  |  | inactive | inactive
16 | CC1=C2[C@H](/C=C(\C)C(=O)O)CC[C@@H](C)[C@H]2CC1 | inactive | inactive | inactive | inactive |  | inactive | inactive | inactive |  | inactive
17 | CC(C)(C)c1ccc(OC(=O)c2ccccc2O)cc1 | inactive | 1.78 µM (active) | inactive | inactive |  | inactive | inactive | 10.9 µM (active) | inactive | inactive
18 | COc1cc2c(cc1N)oc1ccccc12 | inactive | 36.3 µM (active) | inactive | inactive | 31.3 µM (active) | inactive | inactive |  | inactive | 
19 | CC1=CC(=O)CC(C)(C)C1=O | inactive | inactive | inactive | inactive | inactive | inactive |  |  | inactive | inactive
20 | C[C@@H](N)C(=O)O | inactive | inactive | inactive | inactive |  | inactive |  |  | inactive | inactive
21 | Cc1cccc(C)c1NC(=O)CN1CCCCCC1 | inactive | inactive | inactive | inactive |  | inactive | inactive | inactive | inactive | inactive
22 | NC/C=C/C(=O)O | inactive | inactive | inactive | inactive | inactive | inactive | inactive | inactive | inactive | 
23 | OCCN1CCN(CCO)CC1 | inactive | inactive | inactive | inactive | inactive | inactive |  |  | inactive | inactive
24 | CN(C)CCOc1ccccc1Cc1ccccc1 | inactive | inactive | inactive | inactive |  | inactive |  | inactive |  | inactive
25 | Cc1cn([C@@H]2O[C@H](CO)[C@@H](O)[C@@H]2F)c(=O)[nH]c1=O | inactive | inactive | inactive | inactive |  | inactive |  |  | inactive | inactive
26 | O=C(O)c1cccc(Cl)c1Cl | inactive | inactive | inactive | inactive |  | inactive |  |  | inactive | inactive
27 | CCCCC(CC)COC(=O)COc1cc(Cl)c(Cl)cc1Cl (stereo unspecified) | inactive | inactive | inactive | inactive |  | inactive |  |  |  | 
28 | CCN(CCCc1ccccc1)CCCc1ccccc1 | inactive | inactive | inactive | inactive |  | inactive |  | inactive | inactive | 
29 | CCOC(=O)c1ccccc1O | inactive | inactive | inactive | inactive |  | inactive | inactive | inactive |  | 
